Measurements published in PubChem BioAssay (NCI).
Where “and” joins values, the source holds several entries; their conditions need not be identical. Equal values may be shown once. About 83,000 compounds went through this panel and 20% of them were active in at least one assay; those are over-represented in the sample as a whole.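 The test compound was applied at a single concentration to cells in 96-well plates for 48 hours, and percent growth was recorded.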 Calls of active or inactive are those of the source. Rule for the calls: active = growth percent below 10; inactive = the rest.

What follows are molecules tested on MDA-MB-468 breast (assay: NCI-60 one-dose screen, 48 h (100 = growth as untreated, 0 = no growth, -100 = all killed)). Conditions: 10 µM unless noted.

Structure (SMILES)	growth
CC[C@H](Nc1cc(C)nc(N)n1)c1nc2cccc(NCc3ccc(C(=O)NO)cc3)c2c(=O)n1-c1ccccc1	-10.6% (active)
O=C1NC(=S)NC(=O)C1CC(=O)n1c(-c2ccccc2)nc2ccccc21	105% (inactive)
O=c1ccc(-c2nc(N3CCOCC3)c3ccccc3n2)c[nH]1	95.8% (inactive)
CNC(=O)c1cc(Oc2ccc(NC(=O)Nc3ccc(Cl)c(C(F)(F)F)c3)cc2)ccn1	-12.8% (active) and 20.5% (inactive)
N#Cc1cnc2cc(OC[C@H](O)CO)c(NC(=O)CC3CSSC3)cc2c1Nc1ccc(OCc2cccc(F)c2)c(Cl)c1	-78.3% (active)
CC(=O)O[C@H]1CC[C@]2(C)[C@H]3CC[C@@H]4[C@H]5[C@H](C(C)C)CC[C@]5(C(=O)OCC(CO)(CO)N=C(N)N)CC[C@@]4(C)[C@]3(C)CC[C@H]2C1(C)C	-25.5% (active)
Cc1ccc(-c2cn(C/C=C3\C=CN(S(=O)(=O)c4ccccc4)CC3)nn2)cc1	86.8% (inactive)
CCOP(=O)(OCC)c1nc(-c2ccccc2)oc1NCc1cccnc1	114% (inactive)
O=C1COCCN1c1ccc(NCc2cn(Cc3ccccc3)c3ccccc23)cc1	-76% (active)
COc1cc2cc(Oc3ccc(NC(=O)Nc4ccc(F)c(C(F)(F)F)c4)cc3)c(C)nc2cc1OCCN1CCCCC1	71.3% (inactive)
